The values that follow come from PubChem BioAssay.

Assay [1] deals with Wnt5a (protein binding on small-molecule microarray). In words: Wnt5a binders on small-molecule microarray, primary screen, biophysical, 635/667 nm fluorescence (AID 1142).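 Also: fluorescence read at 667 nm with signal to noise per printed feature.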 The note with it: 635 nm fluorescence, higher = more signal.
Assay [2] can be described thus: cell viability in Huh7 cells, primary screen, cytotoxicity control for HCV replication inhibitor project, CellTiter-Glo luminescence, basal, 48 h (AID 1143).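 Also: Huh7 hepatoma cells carrying a hepatitis C replication reporter with no stimulus; test concentration not given here.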 The note with it: Huh7 HCV replicon, higher = more signal, called active from +8 up or from −8 down. A general note: In ATP-based viability assays light output follows the ATP content of the culture.
A short description of assay [3]: P. aeruginosa biofilm formation inhibitors, primary screen, PAO1 strain, BacTiter-Glo luminescence, LB-PBS (AID 1144). The note with it: 12 h, higher = more signal.
Assay [4] can be described thus: CREB reporter modulators without forskolin, primary screen, cell-based, PC12, CRE-LacZ reporter, unstimulated (AID 1145). The conditions noted are these: no forskolin, luminescence, 4.5 h, higher = more signal, called active from +8 up or from −8 down.
The nature of assay [5]: CREB reporter modulators under forskolin, primary screen, cell-based, PC12, CRE-LacZ reporter, forskolin-stimulated (AID 1146).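 Also: PC12 cells with 6xCRE LacZ reporter stimulated by forskolin 10 µM; beta-galactosidase reporter signal reflecting CREB driven transcription.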 The conditions noted are these: luminescence, 4.5 h, higher = more signal, called active from +8 up or from −8 down.
The target in assay [6] is Streptavidin (Streptomyces avidinii) (UniProt P22629). Briefly: streptavidin binders on small-molecule microarray, primary screen, artefact control for SMM compound annotation, biophysical, 635/667 nm fluorescence (AID 1147).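 Also: signal reflects streptavidin binding to arrayed compounds as a control protein.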 The conditions noted are these: streptavidin binding, higher = more signal.
Chain of Streptavidin (Streptomyces avidinii) (P22629 whole entry, looked up): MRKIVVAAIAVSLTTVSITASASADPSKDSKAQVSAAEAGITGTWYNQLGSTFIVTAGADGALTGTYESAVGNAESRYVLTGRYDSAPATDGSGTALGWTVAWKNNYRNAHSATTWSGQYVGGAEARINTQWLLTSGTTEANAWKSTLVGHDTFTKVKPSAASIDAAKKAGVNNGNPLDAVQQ
Assay [7] can be described thus: small-molecule binders of probe aInhba, primary screen, biochemical, small-molecule microarray, 635/667 nm fluorescence (AID 1148).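 Also: score merges 667nm spot fluorescence with signal-to-noise for antibody binding to printed compounds.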 The note with it: higher = more signal.
The target of assay [8] is Torsin-1A (Homo sapiens) (UniProt O14656). Briefly: torsin A binders from cell lysate, primary screen, small-molecule microarray, wild-type, 635/667 nm (AID 1149). The note with it: COS7 hTOR1A-WT lysate, 635 nm fluorescence, higher = more signal.
Chain of Torsin-1A (Homo sapiens) (O14656 whole entry, looked up): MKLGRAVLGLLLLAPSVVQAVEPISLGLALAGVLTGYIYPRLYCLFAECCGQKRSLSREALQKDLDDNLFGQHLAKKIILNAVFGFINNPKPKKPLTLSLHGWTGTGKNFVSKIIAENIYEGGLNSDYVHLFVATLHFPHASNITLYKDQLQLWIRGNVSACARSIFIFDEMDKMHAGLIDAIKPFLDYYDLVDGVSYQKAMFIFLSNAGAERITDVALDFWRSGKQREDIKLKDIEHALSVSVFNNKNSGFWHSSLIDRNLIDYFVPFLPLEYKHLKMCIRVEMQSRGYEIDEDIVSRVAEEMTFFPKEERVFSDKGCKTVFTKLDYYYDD
The target is the same in assay [9]. In words: small-molecule binders of mutant TOR1A in lysate, primary screen, cell lysate, small-molecule microarray, COS7 lysate, 635/667 nm fluorescence (AID 1150).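 Also: score pools 667 nm emission and signal to noise measuring lysate protein binding.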 The conditions noted are these: COS7 hTOR1A mutant lysate, 635 nm fluorescence, higher = more signal.
The subject of assay [10] is Sonic hedgehog protein (Shh). Briefly: small-molecule binders of Shh protein, primary screen, biochemical, small-molecule microarray, 635/667 nm fluorescence (AID 1151).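 Also: Shh protein binding to compounds spotted on small-molecule microarray slides; score combines spot fluorescence intensity with signal-to-noise across triplicate slides.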 The conditions noted are these: small-molecule microarray binding, 635 nm fluorescence; higher = more signal.
Assay [11] in a line: E. coli DRC41 culture turbidity changes, primary screen, E. coli filamentation inducer project, strain DRC41, OD650, 48 h (AID 1152).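 Also: E. coli MC1000 strain DRC41 lacking acrAB efflux pump and sulA.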 The note with it: E. coli DRC41 (acrAB sulA), higher = more signal, called active from +8 up or from −8 down.
Assay [12] is described as follows: small-molecule binders of probe aLefty1, primary screen, biochemical, small-molecule microarray, 635/667 nm fluorescence (AID 1153).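 Also: score merges spot fluorescence with signal-to-noise ratio from the scanned slide images.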 The note with it: higher = more signal.
Assay [13] can be described thus: PSAC antagonists in infected red cells, primary screen, cell-based, P. falciparum Indochina, OD700, 1 h (AID 1154). The conditions noted are these: P. falciparum Indochina infected RBC osmotic lysis, higher = more signal, called active from +8 up or from −8 down.
A short description of assay [14]: PSAC antagonists in infected red cells, primary screen, cell-based, P. falciparum Indochina, OD700, 2 h (AID 1155).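 Also: lysis reports solute entry through the parasite surface anion channel PSAC; channel blockers reduce lysis of infected cells.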 The conditions noted are these: P. falciparum Indochina infected erythrocytes, osmotic lysis OD700; higher = more signal, called active from +8 up or from −8 down.
The nature of assay [15]: osmotic lysis modulators in infected erythrocytes, primary screen, PSAC antagonist project, cell-based, P. falciparum Indochina, OD700, 3 h (AID 1156). The conditions noted are these: higher = more signal, called active from +8 up or from −8 down.
Assay [16] in a line: PSAC antagonists in infected red cells, primary screen, cell-based, P. falciparum Indochina, OD700, 18 h (AID 1157). The conditions noted are these: P. falciparum Indochina infected erythrocytes, osmotic lysis OD700, 18 h; higher = more signal, called active from +8 up or from −8 down.
Assay [17] can be described thus: modulators of S6 phosphorylation in cells, primary screen, cell-based, A549, cytoblot, luminescence, serum-stimulated (AID 1158).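 Also: serum-stimulated A549 lung adenocarcinoma cells; signal is phosphorylated S6 detected by cytoblot immunostaining with HRP secondary.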 The note with it: A549 phospho-S6 cytoblot, 5 h, higher = more signal.
Assay [18] addresses NADPH oxidase 2 (Homo sapiens) (UniProt P04839). In words: NOX2-dependent H2O2 signal modulators, primary screen, NOX inhibitor project, cell-based, HEK293-NOX2, PMA-stimulated, Amplex Red fluorescence (AID 1159). Also: test concentration not given here. The note with it: 45 min, higher = more signal, called active from +8 up or from −8 down.
The target in assay [19] is NADPH oxidase 4 (Homo sapiens) (UniProt Q9NPH5). In words: NOX4-dependent H2O2 signal modulators, primary screen, NOX inhibitor project, cell-based, HEK293-NOX4, tetracycline-induced, Amplex Red fluorescence (AID 1160). The conditions noted are these: 45 min, higher = more signal, called active from +8 up or from −8 down.
Chain of NADPH oxidase 4 (Homo sapiens) (Q9NPH5 whole entry, looked up): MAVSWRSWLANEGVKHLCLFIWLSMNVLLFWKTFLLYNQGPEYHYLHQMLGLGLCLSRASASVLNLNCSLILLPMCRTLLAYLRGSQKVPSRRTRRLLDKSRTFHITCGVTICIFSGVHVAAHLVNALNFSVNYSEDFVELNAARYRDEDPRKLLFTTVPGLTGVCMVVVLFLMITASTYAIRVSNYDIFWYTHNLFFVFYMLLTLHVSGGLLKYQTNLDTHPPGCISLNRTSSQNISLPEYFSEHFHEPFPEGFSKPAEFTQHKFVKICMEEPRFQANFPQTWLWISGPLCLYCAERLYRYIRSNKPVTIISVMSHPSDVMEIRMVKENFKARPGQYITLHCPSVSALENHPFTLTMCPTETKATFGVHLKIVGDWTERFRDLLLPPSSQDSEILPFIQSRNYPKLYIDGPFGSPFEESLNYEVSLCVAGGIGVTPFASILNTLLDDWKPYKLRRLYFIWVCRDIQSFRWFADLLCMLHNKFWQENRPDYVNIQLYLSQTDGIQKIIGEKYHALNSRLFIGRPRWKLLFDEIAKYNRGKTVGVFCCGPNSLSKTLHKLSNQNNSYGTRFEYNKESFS
For assay [20], the target named is NADPH oxidase 5 (Homo sapiens) (UniProt Q96PH1). In words: NOX5-dependent H2O2 signal modulators, primary screen, NOX inhibitor project, cell-based, HEK293-NOX5, Amplex Red fluorescence (AID 1161). The note with it: HEK293-NOX5, ionomycin, 45 min, higher = more signal.
Chain of NADPH oxidase 5 (Homo sapiens) (Q96PH1 whole entry, looked up): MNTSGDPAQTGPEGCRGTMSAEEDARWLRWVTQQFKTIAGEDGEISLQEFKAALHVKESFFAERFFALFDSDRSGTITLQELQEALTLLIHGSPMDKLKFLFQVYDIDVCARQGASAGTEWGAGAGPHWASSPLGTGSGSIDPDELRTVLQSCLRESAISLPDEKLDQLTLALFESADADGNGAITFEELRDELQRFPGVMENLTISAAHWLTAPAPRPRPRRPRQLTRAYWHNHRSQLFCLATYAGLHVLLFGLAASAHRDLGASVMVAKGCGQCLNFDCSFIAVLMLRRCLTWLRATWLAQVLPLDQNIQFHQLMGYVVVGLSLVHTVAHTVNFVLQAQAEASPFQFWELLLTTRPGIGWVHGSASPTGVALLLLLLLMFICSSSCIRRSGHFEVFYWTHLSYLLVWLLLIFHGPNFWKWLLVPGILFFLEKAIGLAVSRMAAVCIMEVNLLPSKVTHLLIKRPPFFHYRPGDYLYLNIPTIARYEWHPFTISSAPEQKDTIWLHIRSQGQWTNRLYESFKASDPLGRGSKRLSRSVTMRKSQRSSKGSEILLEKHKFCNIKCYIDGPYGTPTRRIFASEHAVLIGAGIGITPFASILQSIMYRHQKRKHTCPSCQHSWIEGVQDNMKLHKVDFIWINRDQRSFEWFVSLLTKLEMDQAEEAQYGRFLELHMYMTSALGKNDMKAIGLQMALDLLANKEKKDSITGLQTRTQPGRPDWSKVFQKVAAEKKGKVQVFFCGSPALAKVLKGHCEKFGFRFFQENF

The source made the active and inactive calls. Unless noted, no rule for the calls is given here.

Chain of NADPH oxidase 2 (Homo sapiens) (P04839 whole entry, looked up): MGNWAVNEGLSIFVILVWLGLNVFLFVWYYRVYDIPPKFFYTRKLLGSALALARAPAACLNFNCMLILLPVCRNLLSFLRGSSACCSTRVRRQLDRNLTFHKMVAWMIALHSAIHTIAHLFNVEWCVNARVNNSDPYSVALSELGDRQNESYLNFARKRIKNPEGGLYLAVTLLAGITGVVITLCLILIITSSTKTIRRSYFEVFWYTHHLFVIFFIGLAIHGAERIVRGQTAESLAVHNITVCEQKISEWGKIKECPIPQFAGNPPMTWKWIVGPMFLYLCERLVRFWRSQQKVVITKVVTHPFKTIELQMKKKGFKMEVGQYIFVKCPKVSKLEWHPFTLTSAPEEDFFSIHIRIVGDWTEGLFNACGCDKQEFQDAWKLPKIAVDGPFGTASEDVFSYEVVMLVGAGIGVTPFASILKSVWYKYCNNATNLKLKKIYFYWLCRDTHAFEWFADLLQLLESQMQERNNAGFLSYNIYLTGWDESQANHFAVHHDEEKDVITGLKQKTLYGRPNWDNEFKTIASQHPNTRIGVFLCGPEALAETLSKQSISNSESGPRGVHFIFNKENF

On to `CC(C)(C)OC(=O)CC[C@]1(C(=O)NCC(O)CO)N=C(c2ccc(OCCCO)cc2)O[C@H]1c1ccccc1` (stereo not given in full), for which the composite z-score in [1] is 0.167; in assay [6], 0.291; in [7] it was 0.0391; with Torsin-1A (Homo sapiens) [8], 0.709; with Torsin-1A (Homo sapiens) [9], 1.6; in assay [10], -1.56. In assay [12], this compound returned a composite z-score of 0.125. For the same compound, the z-score in assay [2] is -4.48 (inactive); in assay [3], -1.56 (inactive); in assay [4] it was -0.356 (inactive); in assay [5], -0.729 (inactive); in assay [11] it was 1.79 (inactive); in assay [13], 19.9 (active). Besides, the z-score in assay [14] is 1.43 (inactive); in assay [15], 2.61 (inactive); in [16] it was -1.32 (inactive); in assay [17], 2.01; in assay [18], 0.246 (inactive); in assay [19] it was 0.678 (inactive). In assay [20], this compound registered a z-score of 0.199.

In the case of `CCOC(=O)c1ccc(NC(=O)O[C@H]2[C@H](OC(=O)Nc3ccc4c(c3)OCO4)[C@@H](OC(=O)Nc3ccc4c(c3)OCO4)[C@@H](OC)O[C@@H]2CO)cc1`, the composite z-score turned out to be 0.332 in [1]; 0.398 in assay [6]; 0.38 in [7]; 0.164 with Torsin-1A (Homo sapiens) [8]; 0.676 with Torsin-1A (Homo sapiens) [9]; 1.73 in assay [10]. In [12], this compound yielded a composite z-score of 0.325. The z-score in assay [2] was -1.23 (inactive); in [3] it was 0.164 (inactive); in assay [4] it was 0.148 (inactive); in [5] it was -0.557 (inactive); in assay [11], 0.113 (inactive); in assay [13], 10.4 (active). For the same compound, the z-score in assay [14] was 1.31 (inactive); in assay [15] it was 0.843 (inactive); in [16] it was 0.593 (inactive); in assay [17] it was 0.0796; in assay [18] it was -3.35 (inactive); in assay [19] it was -0.689 (inactive). Also, the z-score in assay [20] was -1.77.

On to `COc1ccc(NC(=O)O[C@H]2[C@H](OC(=O)Nc3ccccc3)[C@H](OC(=O)Nc3ccccc3)[C@@H](OC)O[C@@H]2CO)cc1`, for which the composite z-score was determined as 1.14 in assay [1]; 0.0994 in assay [6]; 0.398 in assay [7]; 0.97 in the assay with Torsin-1A (Homo sapiens) [8]; 1.1 with Torsin-1A (Homo sapiens) [9]; 1.44 in assay [10]. In [12], this compound came in with a composite z-score of 0.457. Also, the z-score in [2] was -4.38 (inactive); in assay [3] it was 0.643 (inactive); in [4] it was 0.204 (inactive); in assay [5] it was -1.05 (inactive); in assay [11], -1.37 (inactive); in assay [13], 8.18 (active). In addition, the z-score in [14] was 1.26 (inactive); in assay [15] it was -0.329 (inactive); in assay [16] it was 0.889 (inactive); in assay [17] it was 0.0488; in assay [18] it was 0.824 (inactive); in assay [19], -0.11 (inactive). Moreover, in assay [20], the z-score was -0.922.

For `C=CCOC(=O)[C@H]1[C@@H]2C(=O)O[C@@H](c3ccccc3)[C@@H](c3ccccc3)N2[C@@H](c2ccc(OCCOC(=O)[C@@H]3C[C@@H]4C(=O)N5CCC[C@H]5C(=O)N4[C@@H]3c3ccc(O)cc3)cc2)[C@]12C(=O)Nc1ccc(I)cc12`, the composite z-score in assay [1] was determined as 0.269; in assay [6] it was 0.107; in assay [7], 0.177; with Torsin-1A (Homo sapiens) [8], 0.655; with Torsin-1A (Homo sapiens) [9] it was 0.504; in assay [10] it was 1.72. The compound also registered a composite z-score in [12] of 0.293. Besides, the z-score in [2] is -0.648 (inactive); in assay [3], -0.42 (inactive); in assay [4], 0.423 (inactive); in [5], 0.016 (inactive); in assay [11], -0.695 (inactive); in assay [13] it was 1.81 (inactive). The z-score in [14] is 1.74 (inactive); in assay [15], 0.836 (inactive); in assay [16], 0.889 (inactive); in assay [17], -0.597; in assay [18] it was 1.47 (inactive); in assay [19], 0.482 (inactive). Besides, in [20], the z-score is 0.186.

As for `COC(=O)[C@@]1(Cc2ccc(F)cc2)[C@H]2c3cc(C(=O)N4CCCC4)n(CCN4CNCC4=O)c3C[C@H]2CN1C(=O)c1ccccc1`, the composite z-score in assay [1] is 0.289; in assay [6] it was 1.04; in assay [7] it was 0.179; with Torsin-1A (Homo sapiens) [8] it was 1.51; with Torsin-1A (Homo sapiens) [9], 1.77; in assay [10], -0.164. Also, in [12], the composite z-score came to 0.497. The z-score is -1.11 (inactive) in assay [2]; -0.917 (inactive) in assay [3]; 0.39 (inactive) in assay [4]; -1.08 (inactive) in assay [5]; -1.59 (inactive) in [11]; 1.85 (inactive) in assay [13]. Further, the z-score in assay [14] was 0.811 (inactive); in [15], 2.24 (inactive); in assay [16] it was 0.937 (inactive); in assay [17] it was 1; in assay [18] it was 0.821 (inactive); in assay [19], -0.489 (inactive). The compound also had a z-score in [20] of -5.26.
